Source: PubChem
LmPK inh = inhibitors of Leishmania mexicana pyruvate kinase; purified LmPK, Kinase-Glo ATP luminescence, 1 h; Potency, µM (titrated, usually from 57.5 µM), hits mostly inhibitors; hit rate 0.37% among 290,000; AID 1721; active = well fitted curve in the direction sought with a large enough effect; inconclusive = small, poorly fitted or top-dose-only effect, or another doubt; inactive = no such curve, though single readings can be large; an effect the other way counts as inactive or inconclusive
Target sequence (Q27686 whole entry, looked up): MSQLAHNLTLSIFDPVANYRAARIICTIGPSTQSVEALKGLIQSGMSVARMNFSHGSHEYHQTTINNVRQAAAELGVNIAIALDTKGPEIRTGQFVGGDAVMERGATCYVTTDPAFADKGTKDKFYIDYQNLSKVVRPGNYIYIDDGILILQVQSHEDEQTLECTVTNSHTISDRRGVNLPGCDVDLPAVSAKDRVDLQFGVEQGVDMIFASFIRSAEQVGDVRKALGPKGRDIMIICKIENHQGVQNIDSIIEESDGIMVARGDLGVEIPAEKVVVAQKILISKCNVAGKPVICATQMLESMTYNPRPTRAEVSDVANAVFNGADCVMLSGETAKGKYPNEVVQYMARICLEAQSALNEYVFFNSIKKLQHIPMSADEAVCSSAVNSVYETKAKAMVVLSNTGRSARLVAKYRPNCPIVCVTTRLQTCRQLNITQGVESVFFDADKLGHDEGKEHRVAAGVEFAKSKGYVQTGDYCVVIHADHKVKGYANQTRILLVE
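Screened at intermediate enzyme activity to detect both inhibitors and activators: LmPK at 0.1 nM, with a 0.5 nM enzyme column as activation reference. PEP 0.5 mM, ADP 0.1 mM; ATP detected by luminescence after 1 h.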
Shiga toxin inh = inhibitors of Shiga toxin in Vero cells. Vero cells, Shiga toxin protein synthesis inhibition reporter. inhibition, % at 38.7 µM. hit rate 9.2% among 290,000; in the data active = inhibition mostly above about 28%, no sharp cut-off; inactive = mostly below about 43%
NS1 inh = blocks influenza NS1 protein function; hit rate 0.4% among 270,000; AID 2326; Potency, µM (highest dose often 46.1 µM); also: actives are rising curves; nearly all actives have a fitted effect of over 50% in size
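Compounds were scored for reversing the slow growth caused by influenza A NS1 in S. cerevisiae, measured by optical density at 600 nm. Assay medium contained 2% galactose at pH 6.0; NS1-free yeast of the same strain were the positive control.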
TbPYK inhibitor = inhibitors of Trypanosoma brucei pyruvate kinase; AID 624173; TbPYK enzyme, Kinase-Glo Plus ATP luminescence, 45 min; Q57TT1; hit rate 0.12% among 410,000; Potency, µM (top dose mostly 76.8 µM), hits mostly inhibitors; active = well fitted curve in the direction sought with a large enough effect; inconclusive = small, poorly fitted or top-dose-only effect, or another doubt; inactive = no such curve, though single readings can be large; an effect the other way counts as inactive or inconclusive; also: nearly all actives have a fitted effect of over 50% in size
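T. brucei PYK with substrate was exposed to pin-transferred compounds across a concentration series, then started with 130 uM ADP (final). After 45 min at room temperature, Kinase-Glo Plus luminescence was read, normalized and curve-fitted.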
Cycloheximide cs = counter-screen for Shiga toxin inhibitors: cycloheximide protein synthesis inhibition. cell reporter, cycloheximide protein synthesis inhibition counterscreen. max response, %. hit rate 12% among 300,000. AID 2314; in the data active = max response mostly above about 13%, no sharp cut-off; inactive = mostly below about 14%; also: read at 38.3 µM for the half of the compounds with a filed dose
SARS PLpro yeast = blocks SARS-CoV papain-like protease in a yeast assay; AID 485353; Potency, µM (highest dose often 32.9 µM), actives largely listed as activators; hit rate 0.19% among 330,000; S. cerevisiae expressing SARS-CoV PLpro, growth rescue; also: nearly all actives have a fitted effect of over 55% in size
Each line names hits and unclear results; the compound was inactive in the other large screens. Shown is part of a subset that was picked to be rich in hits. Unless noted, calls follow the shape of the full dose curve.

O=C(Nc1ccc(N2CCCCC2)cc1)c1ccccn1	LmPK inh 7.9µM, TbPYK inhibitor inconclusive (no result: NS1 inh)
CCC1CN(C(=O)N2CCC(C(=O)NCCc3cc(OC)ccc3OC)CC2)c2ccccc2O1 (configuration not stated)	none (no result: LmPK inh, Shiga toxin inh, NS1 inh, Cycloheximide cs, SARS PLpro yeast)
CCOC(=O)c1sc(NC(=O)c2ccco2)nc1-c1ccccc1	none
C=CCn1c(SCC(=O)Nc2ccc(O)cc2)nc2sc(CC)cc2c1=O	none
C(=N\Nc1ccccn1)/c1ccc2c(c1)OCCO2	Shiga toxin inh 33, Cycloheximide cs 35 (no result: NS1 inh)
CCc1ccc(-n2cnc3cc(C(=O)NCc4ccc(C)cc4)ccc32)cc1	none (no result: LmPK inh, Shiga toxin inh, NS1 inh, Cycloheximide cs, SARS PLpro yeast)
CCOc1ccc(NC(=O)C(=O)NCCc2ccccc2)cc1	none (no result: LmPK inh, Shiga toxin inh, NS1 inh, Cycloheximide cs, SARS PLpro yeast)
COc1ccc(CC(=O)Nc2nc3ccccc3[nH]2)cc1	none
COc1ccc(/C=N/NC(=O)c2ccn[nH]2)cc1COc1ccc(Cl)cc1Cl	none
COc1ccccc1CNC(=O)C1COc2ccccc2O1 (configuration not stated)	Shiga toxin inh 43, Cycloheximide cs 30
CCCCCOc1ccc(NC(=O)Cc2csc(C)n2)cc1	none (no result: LmPK inh, Shiga toxin inh, NS1 inh, Cycloheximide cs, SARS PLpro yeast)
CSc1snc(SCC(N)=O)c1C#N	none
Cc1nc2ccccc2c(=O)n1-c1ccc(Br)cn1	Shiga toxin inh 55, Cycloheximide cs 27
CCCNC(=O)COC(=O)c1cc(-c2ccc(OC)cc2)nc2ccccc12	Cycloheximide cs 13 (no result: NS1 inh)
COc1ccc(NC(=O)CSc2nnc(Cn3cnc4ccccc43)o2)cc1	none (no result: NS1 inh)
CN(C)Cc1cc(C(F)(F)F)ccc1C(O)(c1ccccc1)c1ccccc1	none (no result: LmPK inh, Shiga toxin inh, Cycloheximide cs, SARS PLpro yeast)
O=C(CSc1nnc(NC(=O)c2c(F)cccc2Cl)s1)Nc1ccccc1F	Cycloheximide cs 8.3
COc1ccc(OC)c(N=Cc2c(O)n(Cc3ccccc3)c(=S)[nH]c2=O)c1	none
COc1cc(C)c(NC(=O)COc2ccc3c(c2)OCO3)cc1C	Shiga toxin inh 49, Cycloheximide cs 20
O=C(NCCc1ccc(Cl)cc1)c1cc2ccccn2n1	Cycloheximide cs 25
CN(C(=O)c1cc(COc2c(F)cccc2F)on1)C1CCOC1 (configuration not stated)	Cycloheximide cs 30
COc1cccc(NC(=O)Nc2ccc3c(c2)nnn3C)c1	Shiga toxin inh 59, Cycloheximide cs 32
CCOc1ccc(NC(=O)CSc2ncc(-c3ccc(F)cc3)n2Cc2ccco2)cc1	none
CC(N=C1NS(=O)(=O)c2ccccc21)C(=O)NCCCc1ccccc1 (configuration not stated)	none
Cc1ccc(OCC(=O)OCC(=O)Nc2ccc3c(c2)OCO3)cc1C	none (no result: LmPK inh, Shiga toxin inh, NS1 inh, Cycloheximide cs)
COC(=O)CCC(=O)c1oc2ccc(OC)cc2c1N	Cycloheximide cs 40
COc1ccc(N=Cc2c(O)n(Cc3ccccc3)c(=S)[nH]c2=O)c(OC)c1	Shiga toxin inh 29, Cycloheximide cs 17
O=C(CSc1nnc(-c2ccco2)o1)c1ccc([N+](=O)[O-])cc1	none
N=c1ccn2c(n1)O[C@H]1[C@@H](OP(=O)(O)O)[C@H](CO)O[C@H]12	none (no result: LmPK inh, Shiga toxin inh, TbPYK inhibitor, Cycloheximide cs, SARS PLpro yeast)
COc1ccc(-c2nc(SCC(=O)N3CCC(C)CC3)n[nH]2)cc1	none (no result: LmPK inh, Shiga toxin inh, NS1 inh, Cycloheximide cs, SARS PLpro yeast)
CCOC(=O)N1CCN(C(=O)CNC(=O)c2nn(-c3ccc(OC)cc3)c(=O)c3ccccc23)CC1	Cycloheximide cs 18
COC(=O)c1ccc(C)c(NC(=O)CCSc2ccccc2)c1	none
N=C(N)SCCON1C(=O)c2ccccc2C1=O	none (no result: LmPK inh, Shiga toxin inh, TbPYK inhibitor, Cycloheximide cs, SARS PLpro yeast)
CC(C)N(c1ccccc1)c1ccc(NC(=O)[C@@H]2O[C@H](CO)[C@@H](O)[C@H]2O)cc1	none (no result: LmPK inh, Shiga toxin inh, NS1 inh, Cycloheximide cs, SARS PLpro yeast)
CCOc1ccc2oc(C(=O)N3CC(C)OC(C)C3)c(C)c2c1 (configuration not stated)	Cycloheximide cs 24
O=C(Cc1c(F)cccc1Cl)Nc1nc2ccccc2s1	Shiga toxin inh 113, Cycloheximide cs 38
Cc1ccc(C(=O)OCC(=O)c2cc(C)n(CC3CCCO3)c2C)cc1 (configuration not stated)	Shiga toxin inh 107, Cycloheximide cs 40
C=C(C)CSc1nnc([C@@H](N)Cc2ccccc2)o1	Cycloheximide cs 17.9
Cc1ccc(-c2[nH]ncc2CNCCc2cnn(-c3ccccc3)c2)cc1C	none
Cc1ccc(-c2nnc(Cc3ccc(Cl)cc3)o2)cc1	none
COc1ccccc1C(=O)NCCSCc1c(F)cccc1Cl	Cycloheximide cs 23
CSc1nc(N)nc(SCC(=O)c2ccc(C)cc2)c1C#N	Shiga toxin inh active, Cycloheximide cs 28
Cc1noc(C)c1-c1ccc2ncnc(NCc3ccc(-c4ccccc4)cc3)c2c1	Shiga toxin inh 48, Cycloheximide cs 38 (no result: LmPK inh, NS1 inh, TbPYK inhibitor, SARS PLpro yeast)
CN(C)/C=C/C(=O)/C=C/c1ccc(Cl)cc1	Shiga toxin inh 86.6, Cycloheximide cs 45.3
CC(C)(C)c1csc(N/N=C/c2cccnc2)n1	Shiga toxin inh 127, Cycloheximide cs 37
COCCN(CCOC)C(=O)c1ccc(CSc2nc3ccccc3s2)cc1	Shiga toxin inh 53, Cycloheximide cs 32
C/C(CC(=O)Nc1cc(Cl)ccc1C)=N\NC(N)=O	none
CC(/C=C/c1ccccc1)=N/O	Cycloheximide cs 19
CN1CCCN(C(=O)/C=C/c2ccc(Cl)cc2Cl)CC1	Cycloheximide cs 25 (no result: NS1 inh)
O=C(NN(C(=O)C1CC1)c1nc2ccccc2s1)C1CC1	Shiga toxin inh 59.7, NS1 inh inconclusive, Cycloheximide cs 45.7
Cc1cc(SCC(=O)c2ccccc2)n2ncc(-c3ccccc3)c2n1	Shiga toxin inh 67, Cycloheximide cs 61
O=C(N/N=C/c1cccnc1)c1cccc(Br)c1	Cycloheximide cs 17, SARS PLpro yeast inconclusive
Cc1c(C(=O)OCC(=O)N(C)Cc2ccccc2)oc2ccccc12	none (no result: LmPK inh, Shiga toxin inh, NS1 inh, Cycloheximide cs)
Cc1ccc(-c2nnc(Nc3ccc(F)cc3)c3ccccc23)cc1S(=O)(=O)N1CCN(C)CC1	none (no result: LmPK inh, Shiga toxin inh, NS1 inh, Cycloheximide cs, SARS PLpro yeast)
CCc1cc(C(=O)N(CC(C)C)c2c(N)n(Cc3ccccc3)c(=O)[nH]c2=O)sc1C	none (no result: LmPK inh, Shiga toxin inh, NS1 inh, Cycloheximide cs)
O=C(Nc1ccc2c(c1)OCCO2)NC1CCCCC1	Shiga toxin inh 52.6, Cycloheximide cs 44.4
O=C(Cc1cccs1)NNC(=S)NCc1ccc(Cl)cc1	none
COc1cc(NC(=O)NC2Cc3ccccc3C2)cc(OC)c1	Shiga toxin inh 53, Cycloheximide cs 20
Cc1ccccc1-c1nc(CS(=O)(=O)CC(=O)NC2CC2)c(C)o1	none
Oc1ccc(O)c(C=NNC(=S)NC2CC3CC2C2C=CCC32)c1 (configuration not stated)	none (no result: LmPK inh, Shiga toxin inh, NS1 inh, Cycloheximide cs, SARS PLpro yeast)
O=C1CCCN1c1ccc(CNS(=O)(=O)c2ccc(F)cc2)cc1	Cycloheximide cs 14
O=C(c1ccc(-c2ccc([N+](=O)[O-])cc2)o1)N1CCCCC1	Shiga toxin inh 93, Cycloheximide cs 43
COc1ccc(C2=NN(S(C)(=O)=O)C(c3cccs3)C2)cc1OC (configuration not stated)	Shiga toxin inh 66, Cycloheximide cs 44
COCCn1c(C)cc(C(=O)CSc2ccc(NC(C)=O)cc2)c1C	Shiga toxin inh 104.9, Cycloheximide cs 47.0
